The values below come from PubChem BioAssay (Tox21).

Where “and” joins values, the source holds several entries; their conditions need not be identical. Identical values can stand only once. Results filed as inconclusive are left out. Where a structure was tested more than once in an assay, its records may differ in their call. Calls of active or inactive are those of the source. Unless noted, calls follow the shape of the dose curve; as a rule, active = well fitted curve in the direction sought with a large enough effect in the repeat runs; inconclusive = weak or mixed curves; inactive = no such curve, though single readings can be large; an effect the other way counts as inactive or inconclusive.

The nature of experiment [1]: qHTS assay to identify small molecule agonists of the hypoxia (HIF-1) signaling pathway - cell viability counter screen (AID 1224844; calls by dose curve; also: nearly all actives have a fitted effect of over 50% in size; also: potency is read from the fitted curve at half-maximal effect). In outline: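 Same wells as the HIF-1 reporter screen; ME-180 cells carrying HRE-bla, 17 hr treatment at 37C; CellTiter-Glo luminescence read after 30 min at room temperature.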
On the technique in general: In qHTS, concentration-response curves come from the screen itself.

Experiment [2] can be described thus: qHTS assay to identify small molecule agonists of H2AX (AID 1224845; active = well fitted activation curve with a large enough effect in the signal ratio in the repeat runs, not every such curve was filed as active; the % refers to the signal ratio; also: potency is read from the fitted curve at half-maximal effect). An outline of the steps:
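Wild-type CHO-K1 cells plated overnight, then exposed 3 hr at 37C to compounds at 15 concentrations (0.76% DMSO). Lysed, then HTRF anti-pH2AX(S139)-cryptate/anti-H2AX-d2 detection after 24 hr at room temperature; emissions 665 and 620 nm.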

Experiment [3] in a line: qHTS assay to identify small molecule agonists of H2AX - cell viability counter screen (AID 1224847; calls by dose curve; also: nearly all actives have a fitted effect of over 30% in size; also: potency is read from the fitted curve at half-maximal effect). In outline:
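Quantitative HTS viability measurement: CHO-K1 wild-type cells in serum (10% FBS) medium, short 3 hr drug exposure at 37C with 0.76% DMSO, CellTiter-Glo luminescent detection.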

Experiment [4] can be described thus: qHTS assay to identify small molecule antagonists of the estrogen related receptor (ERR) signaling pathway from Tox21 library (AID 1224848). Also: nearly all actives have a fitted effect of over 50% in size. Also: potency is read from the fitted curve at half-maximal effect. An outline of the steps: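 First, 2,000 ERR cells per well were plated and held 6 h at 37 C/5% CO2. Next, compounds in DMSO were pinned in and left 18 h at 37 C. Finally, ONE-Glo was added and luminescence read after 30 min at room temperature.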

Experiment [5] is described as follows: qHTS assay to identify small molecule agonists of the estrogen related receptor (ERR) signaling pathway from Tox21 library (AID 1224849; calls by dose curve; also: nearly all actives have a fitted effect of over 15% in size). Particulars: ERR reporter cell line, ONE-Glo luciferase, 18 h; at 92.4 µM (top of the series). An outline of the steps:
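Reporter cells (ERR, NTP source) treated with Tox21 10K compounds 18 h, 37 C. Readout: ONE-Glo luminescence, 30 min RT.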

Experiment [6] in a line: qHTS RealTime-Glo MT Cell Viability Assay in HepG2 cells - 24 hour (AID 1224867). Also: nearly all actives have a fitted effect of over 50% in size. An outline of the steps: (§1)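 Viability was tracked continuously by NanoLuc luminescence from prosubstrate reduced by living HepG2 cells, at successive time points over 40 h of compound exposure. Cells with reagent were preincubated 5 h at 37 °C before compound addition.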
Experiment [7] is described as follows: qHTS RealTime-Glo MT Cell Viability Assay in HEK293 cells - 32 hour (AID 1224868). Also: nearly all actives have a fitted effect of over 50% in size. Also: potency is read from the fitted curve at half-maximal effect. In outline: (§2)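 Viability tracked continuously by luminescence as live cells reduce a prosubstrate for NanoLuc; HEK293 cells preincubated 5 h, compound-treated at 37 C, and read at 0, 8, 16, 24, 32 and 40 h.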
A short description of experiment [8]: A CellTox Green Cytotoxicity Assay to monitor cytotoxicity in HEK293 cells - 0 hour (AID 1224869). Also: nearly all actives have a fitted effect of over 50% in size. In outline: (§3)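 Homogeneous no-lysis format: HEK293 cell suspension mixed with CellTox Green reagent, seeded, incubated 5 h at 37 C/5% CO2, then dosed by pintool with compound in DMSO.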
A short description of experiment [9]: qHTS RealTime-Glo MT Cell Viability Assay in HepG2 cells - 40 hour (AID 1224870). Also: nearly all actives have a fitted effect of over 50% in size. In outline: (§4)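 HepG2 cells mixed with RealTime-Glo MT reagents (NanoLuc plus cell-permeant prosubstrate) were seeded at 600 cells/well, incubated 5 h at 37 C/5% CO2, then pinned with compounds in DMSO; nonlytic luminescence tracked viability during 40 h treatment.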
Experiment [10] in a line: A CellTox Green Cytotoxicity Assay to monitor cytotoxicity in HEK293 cells - 40 hour (AID 1224871). Also: nearly all actives have a fitted effect of over 45% in size. Also: potency is read from the fitted curve at half-maximal effect. An outline of the steps:
as §3

Experiment [11] is described as follows: qHTS RealTime-Glo MT Cell Viability Assay in HEK293 cells - 16 hour (AID 1224872). Also: nearly all actives have a fitted effect of over 50% in size. Also: potency is read from the fitted curve at half-maximal effect. An outline of the steps:
as §2

Experiment [12] can be described thus: qHTS RealTime-Glo MT Cell Viability Assay in HepG2 cells - 8 hour (AID 1224873). Also: nearly all actives have a fitted effect of over 55% in size. An outline of the steps:
as §4

Experiment [13] is described as follows: qHTS RealTime-Glo MT Cell Viability Assay in HEK293 cells - 40 hour (AID 1224874). Also: nearly all actives have a fitted effect of over 50% in size. Also: potency is read from the fitted curve at half-maximal effect. Particulars: RealTime-Glo luminescence; max response: stronger effect = lower value. In outline:
(§5)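 Measured as luminescence from the same continuously cultured HEK293 wells at successive time points (0, 8, 16, 24, 32, 40 h) after compound addition. Reagent present from seeding; dosing at 5 h; incubation 37 C.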

Experiment [14] in a line: A CellTox Green Cytotoxicity Assay to monitor cytotoxicity in HEK293 cells - 24 hour (AID 1224875). Also: nearly all actives have a fitted effect of over 45% in size. Also: potency is read from the fitted curve at half-maximal effect. In outline: as §3
Experiment [15] is described as follows: A CellTox Green Cytotoxicity Assay to monitor cytotoxicity in HepG2 cells - 16 hour (AID 1224876). Also: nearly all actives have a fitted effect of over 45% in size. An outline of the steps: (§6)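 Fluorescent DNA-binding dye, 600 HepG2 cells/well, 5 h preincubation then compound in DMSO; same plates read at 0–40 h, 37 C.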
A short description of experiment [16]: qHTS RealTime-Glo MT Cell Viability Assay in HepG2 cells - 32 hour (AID 1224877). Also: nearly all actives have a fitted effect of over 55% in size. In outline: as §1
The nature of experiment [17]: A CellTox Green Cytotoxicity Assay to monitor cytotoxicity in HepG2 cells - 24 hour (AID 1224878). Also: nearly all actives have a fitted effect of over 45% in size. Also: potency is read from the fitted curve at half-maximal effect. In outline: as §6
The nature of experiment [18]: A CellTox Green Cytotoxicity Assay to monitor cytotoxicity in HepG2 cells - 40 hour (AID 1224879). Also: nearly all actives have a fitted effect of over 40% in size. Also: potency is read from the fitted curve at half-maximal effect. An outline of the steps: as §6
Experiment [19] in a line: qHTS RealTime-Glo MT Cell Viability Assay in HEK293 cells - 0 hour (AID 1224880). In outline:
as §5

The nature of experiment [20]: qHTS assay to identify small molecule agonists of the hypoxia (HIF-1) signaling pathway (AID 1224846; active = well fitted activation curve with a large enough effect in the signal ratio in the repeat runs, not every such curve was filed as active; the % refers to the signal ratio). In outline:
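In ME-180 cells bearing an HRE-bla construct, 17 h treatment with DMSO-dissolved compounds at 37C was followed by CCF4-AM loading to quantify reporter induction.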
% is scaled to controls: 0 for no effect and ±100 for the full control effect.

In the case of `O=C(N[C@H]1CN2CCC1CC2)c1ccc2c(c1)OCCO2`, the Potency entry in [1], in experiment [2], in [3], in experiment [4], in [6] and in experiment [7] was “inactive” in each case. In addition, the Potency entry in experiment [8], in experiment [9], in [10], in [11], in experiment [12] and in [14] was “inactive” throughout. Moreover, the Potency result in experiment [15], in experiment [16], in experiment [17] and in [18] was “inactive” each time. Also, the activity change, positive = activation in experiment [5] was 0.537% (inactive). Moreover, the max response in experiment [13] is 0.421% (inactive). Also, in [19], the outcome was inactive.

For `O=C1CC[C@@]2(O)[C@H]3Cc4ccc(O)c5c4[C@@]2(CCN3CC2CC2)[C@H]1O5`, the Potency result in experiment [1], in experiment [2], in [3], in experiment [6], in experiment [7] and in [8] was “inactive” each time. For the same molecule, the Potency entry in experiment [9], in [10], in [11], in experiment [12], in experiment [14] and in experiment [15] was “inactive” each time. Further, the Potency entry in experiment [16], in experiment [17] and in [18] was “inactive” each time. Besides, in experiment [13], the max response was 3.94% (inactive). Further, in experiment [19], the molecule was called inactive.

With `CCOP(=O)(SC(C)CC)N1CCSC1=O` (stereo unspecified), the Potency result in experiment [1], in experiment [2], in experiment [3], in experiment [6], in experiment [7] and in experiment [8] was “inactive” throughout. Moreover, the Potency result in [9], in experiment [10], in experiment [11], in experiment [12], in [14] and in experiment [15] was “inactive” in each case. Moreover, the Potency result in experiment [16], in experiment [17] and in [18] was “inactive” throughout. For the same molecule, in [13], the max response is 15% (inactive). Further, the molecule was classed as inactive in experiment [19].

Turning to `CCCC[N+]1(C)[C@@H]2CC(OC(=O)[C@H](CO)c3ccccc3)C[C@H]1[C@@H]1O[C@@H]12` (stereo partly specified), the Potency result in [1], in experiment [2], in experiment [3], in experiment [6], in experiment [7] and in [8] was “inactive” throughout. Further, the Potency entry in experiment [9], in [10], in experiment [11], in experiment [12], in experiment [14] and in [15] was “inactive” throughout. In addition, the Potency result in [16], in [17] and in [18] was “inactive” throughout. Also, the max response in experiment [13] was 2.06% (inactive). In experiment [19], the call was inactive.

As for `CCCCC(CC)COC(=O)c1c(Br)c(Br)c(Br)c(Br)c1C(=O)OCC(CC)CCCC` (stereo unspecified), the Potency entry in [1], in experiment [2], in [3], in [6], in experiment [7] and in [9] was “inactive” in each case. The Potency entry in experiment [10], in experiment [11], in [14], in experiment [15], in experiment [16] and in experiment [17] was “inactive” each time. Further, the Potency entry in experiment [18] was “inactive”. The result in experiment [20] and in experiment [19] was inactive. Also, the max response in experiment [13] is -1.1% (inactive).

As to `CCC(C)(C)c1ccc(O)c(C(C)(C)CC)c1`, the Potency is 19.3 µM (active) and 24.5 µM (active) in experiment [1]; 56 µM (active) and 35.7 µM (active) in experiment [2]; 88.8 µM (active) and 40.1 µM (active) in experiment [3]; 60.4 µM (active) and inactive in experiment [4]; 48.5 µM (active) and inactive in experiment [7]; 43.2 µM (active) and 15.5 µM (active) in [10]. Besides, the Potency is 43.2 µM (active) in experiment [11]; 43.2 µM (active) in experiment [13]; 43.2 µM (active) and 17.4 µM (active) in experiment [14]; 34.3 µM (active) in experiment [17]; 38.5 µM (active) in experiment [18]. Moreover, the activity change, positive = activation in [5] is -59% (inactive) and -10.3% (inactive). Further, the Potency entry in experiment [8], in experiment [9] and in [16] was “inactive” in each case. Further, the max response in [13] was -21.8% (inactive). The result in experiment [19] was inactive.

As for `O=[N+]([O-])c1cc(Cl)c(Cl)cc1Cl`, the Potency entry in [1], in [2], in experiment [3], in experiment [4], in [6] and in experiment [7] was “inactive” each time. The Potency entry in [8], in experiment [9], in [11], in experiment [12], in [15] and in [17] was “inactive” throughout. Also, the Potency entry in experiment [18] was “inactive”. Besides, in experiment [5], the activity change, positive = activation was 0.191% (inactive). The max response in [13] was 2.2% (inactive). For the same molecule, the outcome in [19] was inactive.

For the molecule `CCCN(CCOc1c(Cl)cc(Cl)cc1Cl)C(=O)n1ccnc1`, the Potency result in experiment [1], in [2], in experiment [6], in [8], in [9] and in experiment [10] was “inactive” throughout. Besides, the Potency result in experiment [14], in [15], in experiment [16] and in experiment [17] was “inactive” each time. The Potency was 15.7 µM (active) and 24.3 µM (active) in [4]; 19.9 µM (active) and 27.5 µM (active) in experiment [7]; 22.3 µM (active) and 27.5 µM (active) in [11]; 19.9 µM (active) and 27.5 µM (active) in [13]; 43.6 µM (active) in [18]. The activity change, positive = activation in experiment [5] is -62.9% (inactive) and -57.3% (inactive). Also, in experiment [19], the outcome was inactive.

Turning to `CCCC[N+](CCCC)(CCCC)CCCC`, the Potency result in [1], in [3], in [4], in [6], in experiment [9] and in experiment [10] was “inactive” in each case. Further, the Potency entry in experiment [14], in experiment [17] and in experiment [18] was “inactive” each time. For the same molecule, the outcome in experiment [20] and in experiment [19] was inactive. In experiment [5], the activity change, positive = activation is -11.1% (inactive).

For `COP(=O)(OC)OC(Br)C(Cl)(Cl)Br` (stereo unspecified), the Potency in experiment [1] was 43.6 µM (active). Further, the Potency result in experiment [2], in experiment [3], in [6], in experiment [8], in [9] and in experiment [12] was “inactive” throughout. For the same molecule, the Potency result in experiment [14], in experiment [15], in [16], in [17] and in experiment [18] was “inactive” throughout. In addition, the result in [19] was inactive.
